Source: article PMC7862700, “An all-to-all approach to the identification of sequence-specific readers for epigenetic DNA modifications on cytosine”

Experiments:
Test in all cases: DAPPL (digital affinity profiling via proximity ligation, sequencing); 10 mM Tris-HCl pH 7.5, 50 mM NaCl, 1 mM DTT, 4% glycerol, room temperature, 30 min; GST-TFs on glutathione beads, 16-mer random dsDNA library, 0.1% formaldehyde crosslink after washing; high values mean tight binding
FEV = molecular target: T1, FEV (Homo sapiens, UniProt Q99581 1-238); details: protein: recombinant; tags: N-terminal GST; dsDNA, one strand shown
T1 sequence: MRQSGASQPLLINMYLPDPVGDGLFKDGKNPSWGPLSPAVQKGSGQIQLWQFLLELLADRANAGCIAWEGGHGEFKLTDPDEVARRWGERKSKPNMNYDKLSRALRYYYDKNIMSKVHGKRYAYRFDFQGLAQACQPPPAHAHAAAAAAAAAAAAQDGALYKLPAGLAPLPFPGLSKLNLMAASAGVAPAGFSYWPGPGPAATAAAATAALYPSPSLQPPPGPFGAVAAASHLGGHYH
Summary of the method: (§1)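 Human transcription factors were made in yeast as GST fusions, captured on glutathione beads and barcoded with DNA. With a tag-only sample included, the pool was incubated with 200 nmole of a random double-stranded 16-mer DNA library in Tris/NaCl/DTT/glycerol buffer at room temperature for 30 min, then crosslinked with 0.1% formaldehyde after washing, ligated by proximity, amplified and sequenced. For binding signal, each hexamer's read frequency for a factor is divided by its frequency for the tag-only sample.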

ETV5 = ETV5 (Homo sapiens, UniProt P41161 1-510); details: protein: recombinant; tags: N-terminal GST; dsDNA, one strand shown
Chain of ETV5 (P41161 whole entry): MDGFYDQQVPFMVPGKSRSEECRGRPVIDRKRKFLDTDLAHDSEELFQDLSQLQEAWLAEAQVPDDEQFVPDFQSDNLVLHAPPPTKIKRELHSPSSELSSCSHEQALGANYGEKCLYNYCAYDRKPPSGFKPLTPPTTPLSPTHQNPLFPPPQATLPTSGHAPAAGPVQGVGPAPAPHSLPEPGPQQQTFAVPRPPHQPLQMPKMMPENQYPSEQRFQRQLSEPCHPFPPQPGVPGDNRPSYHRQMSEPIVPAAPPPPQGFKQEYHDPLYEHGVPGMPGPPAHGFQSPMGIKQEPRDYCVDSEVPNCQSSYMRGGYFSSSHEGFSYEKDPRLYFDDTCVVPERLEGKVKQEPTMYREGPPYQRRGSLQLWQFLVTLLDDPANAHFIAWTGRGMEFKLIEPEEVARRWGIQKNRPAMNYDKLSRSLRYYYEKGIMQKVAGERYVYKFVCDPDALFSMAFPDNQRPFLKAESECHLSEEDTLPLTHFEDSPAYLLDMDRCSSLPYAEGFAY
Summary of the method: as §1

HSF1 = HSF1 (Homo sapiens, UniProt Q00613 1-529); details: protein: recombinant; tags: N-terminal GST; chain copies: 3; dsDNA, one strand shown
Chain of HSF1 (Q00613 whole entry): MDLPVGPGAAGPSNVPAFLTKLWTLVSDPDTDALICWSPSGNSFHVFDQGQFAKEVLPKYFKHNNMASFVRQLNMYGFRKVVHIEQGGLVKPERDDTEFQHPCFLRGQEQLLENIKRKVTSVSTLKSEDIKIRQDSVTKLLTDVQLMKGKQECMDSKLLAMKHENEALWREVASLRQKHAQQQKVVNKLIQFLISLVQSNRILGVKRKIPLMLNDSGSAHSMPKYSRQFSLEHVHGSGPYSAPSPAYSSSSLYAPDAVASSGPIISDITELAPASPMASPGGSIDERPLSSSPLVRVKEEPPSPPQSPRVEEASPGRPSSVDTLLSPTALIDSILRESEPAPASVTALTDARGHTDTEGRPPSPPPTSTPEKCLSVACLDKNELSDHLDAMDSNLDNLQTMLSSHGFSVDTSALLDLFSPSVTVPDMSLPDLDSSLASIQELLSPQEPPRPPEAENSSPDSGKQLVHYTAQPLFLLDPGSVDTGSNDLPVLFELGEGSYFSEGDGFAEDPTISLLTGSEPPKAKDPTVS
Summary of the method: as §1

SPIC = molecular target: T2, SPIC (Homo sapiens, UniProt Q8N5J4 1-248); details: protein: recombinant; tags: N-terminal GST; dsDNA, one strand shown
T2 sequence: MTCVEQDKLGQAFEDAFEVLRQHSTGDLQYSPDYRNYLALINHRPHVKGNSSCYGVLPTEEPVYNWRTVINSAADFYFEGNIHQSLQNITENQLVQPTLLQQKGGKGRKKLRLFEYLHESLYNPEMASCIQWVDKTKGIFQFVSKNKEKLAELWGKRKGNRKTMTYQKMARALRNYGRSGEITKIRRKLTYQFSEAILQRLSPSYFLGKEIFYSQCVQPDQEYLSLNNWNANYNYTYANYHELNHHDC
Summary of the method: as §1

ELF4 = ELF4 (Homo sapiens, UniProt Q99607 1-663); details: protein: recombinant; tags: N-terminal GST; dsDNA, one strand shown
Chain of ELF4 (Q99607 whole entry): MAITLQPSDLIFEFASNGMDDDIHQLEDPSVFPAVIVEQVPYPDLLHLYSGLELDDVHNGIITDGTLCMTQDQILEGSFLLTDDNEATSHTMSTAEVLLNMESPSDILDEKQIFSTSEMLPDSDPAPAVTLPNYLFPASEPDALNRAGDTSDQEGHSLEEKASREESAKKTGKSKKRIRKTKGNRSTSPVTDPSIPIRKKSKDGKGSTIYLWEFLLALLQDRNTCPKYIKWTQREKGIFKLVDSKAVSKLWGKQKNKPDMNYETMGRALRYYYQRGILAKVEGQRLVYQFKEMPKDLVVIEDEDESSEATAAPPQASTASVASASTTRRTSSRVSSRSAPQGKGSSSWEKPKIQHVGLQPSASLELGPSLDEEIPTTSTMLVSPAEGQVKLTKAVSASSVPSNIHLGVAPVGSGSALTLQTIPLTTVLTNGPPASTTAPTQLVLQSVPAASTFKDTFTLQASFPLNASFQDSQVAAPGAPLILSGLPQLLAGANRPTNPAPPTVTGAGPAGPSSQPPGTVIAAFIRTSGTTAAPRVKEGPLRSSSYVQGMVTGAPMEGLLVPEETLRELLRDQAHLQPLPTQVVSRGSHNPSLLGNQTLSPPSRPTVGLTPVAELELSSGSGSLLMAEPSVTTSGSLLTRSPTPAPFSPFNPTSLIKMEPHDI
Summary of the method: as §1

ELK4 = molecular target: T3, ELK4 (Homo sapiens, UniProt P28324-2 1-405); details: protein: recombinant; tags: N-terminal GST; dsDNA, one strand shown
T3 sequence: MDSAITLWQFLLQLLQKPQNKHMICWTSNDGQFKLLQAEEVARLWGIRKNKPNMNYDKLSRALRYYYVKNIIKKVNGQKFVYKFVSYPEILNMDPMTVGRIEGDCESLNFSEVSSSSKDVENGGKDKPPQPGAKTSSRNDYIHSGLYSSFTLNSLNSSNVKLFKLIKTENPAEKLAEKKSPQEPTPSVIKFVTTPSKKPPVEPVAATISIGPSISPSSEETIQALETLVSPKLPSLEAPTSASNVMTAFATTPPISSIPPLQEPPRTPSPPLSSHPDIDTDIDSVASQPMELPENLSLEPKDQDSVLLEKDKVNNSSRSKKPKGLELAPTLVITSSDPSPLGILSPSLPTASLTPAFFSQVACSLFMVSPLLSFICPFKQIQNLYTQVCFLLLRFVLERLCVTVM
Summary of the method: as §1

ETV2 = molecular target: T4, ETV2 (Homo sapiens, UniProt O00321 1-342); details: protein: recombinant; tags: N-terminal GST; dsDNA, one strand shown
T4 sequence: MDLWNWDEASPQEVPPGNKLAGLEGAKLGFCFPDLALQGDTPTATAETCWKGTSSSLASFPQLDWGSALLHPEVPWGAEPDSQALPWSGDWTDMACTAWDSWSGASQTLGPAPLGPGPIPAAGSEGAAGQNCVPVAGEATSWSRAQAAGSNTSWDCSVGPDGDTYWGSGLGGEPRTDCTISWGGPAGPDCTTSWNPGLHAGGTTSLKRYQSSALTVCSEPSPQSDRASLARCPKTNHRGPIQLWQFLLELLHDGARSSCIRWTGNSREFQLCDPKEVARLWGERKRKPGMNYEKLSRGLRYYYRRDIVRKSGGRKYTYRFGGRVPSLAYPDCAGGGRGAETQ
Summary of the method: as §1

ELF3 = molecular target: T5, ELF3 (Homo sapiens, UniProt P78545 1-371); details: protein: recombinant; tags: N-terminal GST; dsDNA, one strand shown
T5 sequence: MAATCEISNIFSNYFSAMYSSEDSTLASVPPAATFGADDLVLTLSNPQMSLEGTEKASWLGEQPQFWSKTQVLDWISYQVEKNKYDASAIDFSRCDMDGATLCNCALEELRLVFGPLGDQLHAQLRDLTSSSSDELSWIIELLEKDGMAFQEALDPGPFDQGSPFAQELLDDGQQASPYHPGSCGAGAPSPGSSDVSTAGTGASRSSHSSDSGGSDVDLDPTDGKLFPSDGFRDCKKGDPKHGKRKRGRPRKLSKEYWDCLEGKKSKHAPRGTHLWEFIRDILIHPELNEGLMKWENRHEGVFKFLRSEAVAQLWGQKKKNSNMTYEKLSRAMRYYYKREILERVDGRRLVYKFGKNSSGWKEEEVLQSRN
Summary of the method: as §1

CRX = CRX (Homo sapiens, UniProt O43186 1-299); details: protein: recombinant; tags: N-terminal GST; dsDNA, one strand shown
Chain of CRX (O43186 whole entry): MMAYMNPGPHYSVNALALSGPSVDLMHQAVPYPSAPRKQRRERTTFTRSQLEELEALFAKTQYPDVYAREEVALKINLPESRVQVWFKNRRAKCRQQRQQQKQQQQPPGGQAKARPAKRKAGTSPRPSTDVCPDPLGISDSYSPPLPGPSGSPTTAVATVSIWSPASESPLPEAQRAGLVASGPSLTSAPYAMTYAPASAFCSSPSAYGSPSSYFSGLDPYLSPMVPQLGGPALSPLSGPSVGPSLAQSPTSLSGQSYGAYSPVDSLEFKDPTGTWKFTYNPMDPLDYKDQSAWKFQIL
Summary of the method: as §1

ETV1 = ETV1 (Homo sapiens, UniProt P50549 1-477); details: protein: recombinant; tags: N-terminal GST; dsDNA, one strand shown
Chain of ETV1 (P50549 whole entry): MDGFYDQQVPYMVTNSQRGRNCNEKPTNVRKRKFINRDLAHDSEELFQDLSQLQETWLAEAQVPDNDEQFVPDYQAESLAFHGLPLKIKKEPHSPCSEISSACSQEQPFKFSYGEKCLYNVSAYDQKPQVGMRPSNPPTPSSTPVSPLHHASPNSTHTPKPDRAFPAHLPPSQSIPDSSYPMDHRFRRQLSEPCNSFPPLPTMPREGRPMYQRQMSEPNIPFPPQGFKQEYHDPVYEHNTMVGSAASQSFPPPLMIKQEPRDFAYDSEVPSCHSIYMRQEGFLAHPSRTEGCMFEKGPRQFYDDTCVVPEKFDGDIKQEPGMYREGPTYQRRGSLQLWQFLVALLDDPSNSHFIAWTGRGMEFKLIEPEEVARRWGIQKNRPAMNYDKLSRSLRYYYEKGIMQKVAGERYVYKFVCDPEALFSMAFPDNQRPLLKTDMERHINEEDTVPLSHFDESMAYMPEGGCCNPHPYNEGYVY
Summary of the method: as §1

ERF = molecular target: T6, ERF (Homo sapiens, UniProt P50548 1-548); details: protein: recombinant; tags: N-terminal GST; dsDNA, one strand shown
T6 sequence: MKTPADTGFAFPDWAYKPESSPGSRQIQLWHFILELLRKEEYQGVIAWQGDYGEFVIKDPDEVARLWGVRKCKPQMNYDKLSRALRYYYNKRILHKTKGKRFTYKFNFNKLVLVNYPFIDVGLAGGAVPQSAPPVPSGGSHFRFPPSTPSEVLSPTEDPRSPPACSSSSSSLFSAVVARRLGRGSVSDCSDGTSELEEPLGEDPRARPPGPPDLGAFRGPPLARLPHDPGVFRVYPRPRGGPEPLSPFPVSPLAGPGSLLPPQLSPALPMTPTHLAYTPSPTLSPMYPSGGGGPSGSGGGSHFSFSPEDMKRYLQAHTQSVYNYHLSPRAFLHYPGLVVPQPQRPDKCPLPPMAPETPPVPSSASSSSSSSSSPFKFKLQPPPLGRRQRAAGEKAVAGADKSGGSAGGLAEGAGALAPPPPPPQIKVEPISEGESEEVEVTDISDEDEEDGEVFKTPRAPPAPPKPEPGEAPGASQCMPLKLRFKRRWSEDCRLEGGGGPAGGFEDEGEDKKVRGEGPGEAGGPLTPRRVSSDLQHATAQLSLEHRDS
Summary of the method: as §1

ETV3L = molecular target: T7, ETV3L (Homo sapiens, UniProt Q6ZN32 1-361); details: protein: recombinant; tags: N-terminal GST; dsDNA, one strand shown
T7 sequence: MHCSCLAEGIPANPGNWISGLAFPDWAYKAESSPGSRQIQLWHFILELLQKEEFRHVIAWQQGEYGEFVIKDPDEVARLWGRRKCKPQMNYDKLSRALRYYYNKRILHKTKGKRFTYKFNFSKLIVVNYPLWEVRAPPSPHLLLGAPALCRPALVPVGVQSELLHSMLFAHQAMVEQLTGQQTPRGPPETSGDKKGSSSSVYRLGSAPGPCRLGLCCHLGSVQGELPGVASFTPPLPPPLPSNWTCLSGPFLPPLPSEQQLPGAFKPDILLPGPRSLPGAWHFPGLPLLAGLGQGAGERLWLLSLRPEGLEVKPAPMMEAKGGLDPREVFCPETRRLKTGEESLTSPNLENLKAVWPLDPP
Summary of the method: as §1

ETS2 = molecular target: T8, ETS2 (Homo sapiens, UniProt P15036 1-469); details: protein: recombinant; tags: N-terminal GST; dsDNA, one strand shown
T8 sequence: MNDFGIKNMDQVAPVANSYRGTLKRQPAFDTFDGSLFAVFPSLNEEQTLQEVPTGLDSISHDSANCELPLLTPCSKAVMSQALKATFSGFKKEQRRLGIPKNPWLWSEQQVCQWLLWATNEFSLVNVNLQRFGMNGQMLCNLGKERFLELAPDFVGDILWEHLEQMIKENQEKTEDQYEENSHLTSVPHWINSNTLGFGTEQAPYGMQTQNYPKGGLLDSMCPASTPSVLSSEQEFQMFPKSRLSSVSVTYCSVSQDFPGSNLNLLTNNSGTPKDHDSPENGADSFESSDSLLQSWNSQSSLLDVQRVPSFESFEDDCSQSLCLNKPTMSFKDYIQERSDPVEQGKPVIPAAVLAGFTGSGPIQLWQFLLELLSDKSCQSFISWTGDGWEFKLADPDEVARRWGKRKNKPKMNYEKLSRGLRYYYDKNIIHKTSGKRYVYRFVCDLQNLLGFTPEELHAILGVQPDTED
Summary of the method: as §1

SPDEF = molecular target: T9, SPDEF (Homo sapiens, UniProt O95238 1-335); details: protein: recombinant; tags: N-terminal GST; dsDNA, one strand shown
T9 sequence: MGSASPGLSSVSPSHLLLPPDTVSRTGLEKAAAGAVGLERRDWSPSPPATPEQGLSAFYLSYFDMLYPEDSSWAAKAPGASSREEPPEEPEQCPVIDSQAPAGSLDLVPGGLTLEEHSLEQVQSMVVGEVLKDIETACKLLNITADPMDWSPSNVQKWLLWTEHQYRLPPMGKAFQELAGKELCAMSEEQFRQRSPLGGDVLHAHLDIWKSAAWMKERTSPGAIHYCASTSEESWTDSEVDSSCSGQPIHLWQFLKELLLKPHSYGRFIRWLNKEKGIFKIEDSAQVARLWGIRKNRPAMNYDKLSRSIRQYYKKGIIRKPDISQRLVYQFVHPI
Summary of the method: as §1

ETV7 = molecular target: T10, ETV7 (Homo sapiens, UniProt Q9Y603 1-341); details: protein: recombinant; tags: N-terminal GST; dsDNA, one strand shown
T10 sequence: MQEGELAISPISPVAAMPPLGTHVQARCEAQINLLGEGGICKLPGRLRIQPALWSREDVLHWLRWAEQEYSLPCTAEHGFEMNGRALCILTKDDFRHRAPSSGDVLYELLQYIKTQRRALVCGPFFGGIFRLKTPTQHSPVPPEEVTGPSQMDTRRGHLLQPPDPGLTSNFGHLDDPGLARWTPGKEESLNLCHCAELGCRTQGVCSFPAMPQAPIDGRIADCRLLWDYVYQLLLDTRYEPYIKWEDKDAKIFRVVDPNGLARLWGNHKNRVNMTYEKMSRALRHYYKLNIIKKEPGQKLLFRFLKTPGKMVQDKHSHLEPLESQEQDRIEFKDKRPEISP
Summary of the method: as §1

ELF5 = molecular target: T11, ELF5 (Homo sapiens, UniProt Q9UKW6-2 1-255); details: protein: recombinant; tags: N-terminal GST; dsDNA, one strand shown
T11 sequence: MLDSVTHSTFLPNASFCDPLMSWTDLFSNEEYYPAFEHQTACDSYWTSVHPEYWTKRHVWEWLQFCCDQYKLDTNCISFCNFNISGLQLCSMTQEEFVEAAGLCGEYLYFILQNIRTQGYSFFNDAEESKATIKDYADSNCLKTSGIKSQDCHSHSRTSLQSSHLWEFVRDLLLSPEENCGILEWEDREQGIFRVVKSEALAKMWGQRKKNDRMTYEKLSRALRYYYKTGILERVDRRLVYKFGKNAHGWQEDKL
Summary of the method: as §1

ETV3 = molecular target: T12, ETV3 (Homo sapiens, UniProt P41162-2 1-143); details: protein: recombinant; tags: N-terminal GST; dsDNA, one strand shown
T12 sequence: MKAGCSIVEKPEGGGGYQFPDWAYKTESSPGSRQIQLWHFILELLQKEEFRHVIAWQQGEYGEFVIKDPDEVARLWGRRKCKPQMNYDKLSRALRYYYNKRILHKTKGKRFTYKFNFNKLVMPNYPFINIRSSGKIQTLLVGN
Summary of the method: as §1

ETV6 = ETV6 (Homo sapiens, UniProt P41212 1-452); details: protein: recombinant; tags: N-terminal GST; dsDNA, one strand shown
Chain of ETV6 (P41212 whole entry): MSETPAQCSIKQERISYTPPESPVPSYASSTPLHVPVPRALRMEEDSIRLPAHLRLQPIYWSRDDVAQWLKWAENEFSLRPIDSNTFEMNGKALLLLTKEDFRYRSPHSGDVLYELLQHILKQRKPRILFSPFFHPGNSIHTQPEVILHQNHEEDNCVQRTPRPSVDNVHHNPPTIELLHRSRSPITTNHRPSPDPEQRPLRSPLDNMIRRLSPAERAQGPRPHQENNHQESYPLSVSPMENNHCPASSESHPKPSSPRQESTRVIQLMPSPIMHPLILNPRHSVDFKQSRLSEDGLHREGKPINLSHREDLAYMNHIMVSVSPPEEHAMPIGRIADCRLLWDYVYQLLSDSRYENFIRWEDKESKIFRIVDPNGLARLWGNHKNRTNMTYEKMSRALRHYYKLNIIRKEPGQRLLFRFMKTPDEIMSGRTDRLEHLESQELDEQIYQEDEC
Summary of the method: as §1

## AAATAA
FEV
  binding signal: 1.29 fold enrichment (6-mer frequency, TF over GST control)
ETV5
  binding signal: 1.37 fold enrichment (6-mer frequency, TF over GST control)
HSF1
  binding signal: 1.48 fold enrichment (6-mer frequency, TF over GST control)
SPIC
  binding signal: 1.27 fold enrichment (6-mer frequency, TF over GST control)
ELF4
  binding signal: 1.32 fold enrichment (6-mer frequency, TF over GST control)
ELK4
  binding signal: 1.34 fold enrichment (6-mer frequency, TF over GST control)
ETV2
  binding signal: 1.28 fold enrichment (6-mer frequency, TF over GST control)
ELF3
  binding signal: 1.43 fold enrichment (6-mer frequency, TF over GST control)
CRX
  binding signal: 1.71 fold enrichment (6-mer frequency, TF over GST control)
ETV1
  binding signal: 1.3 fold enrichment (6-mer frequency, TF over GST control)
ERF
  binding signal: 1.38 fold enrichment (6-mer frequency, TF over GST control)
ETV3L
  binding signal: 1.26 fold enrichment (6-mer frequency, TF over GST control)
ETS2
  binding signal: 1.39 fold enrichment (6-mer frequency, TF over GST control)
SPDEF
  binding signal: 1.25 fold enrichment (6-mer frequency, TF over GST control)
ETV7
  binding signal: 1.32 fold enrichment (6-mer frequency, TF over GST control)
ELF5
  binding signal: 1.34 fold enrichment (6-mer frequency, TF over GST control)
ETV3
  binding signal: 1.31 fold enrichment (6-mer frequency, TF over GST control)
ETV6
  binding signal: 1.5 fold enrichment (6-mer frequency, TF over GST control)
